About 79,000 compounds went through this panel and 15% of them were active in at least one assay; those are over-represented in the sample as a whole. Active and inactive are the calls of the source. Rule as the data show it: active = growth inhibition above about 70%; inactive = the rest. *1 amine or outer side, *2 acyl side, *3 side chain or, on linkers, in order; H or OH if unused. Where a SMILES comes first, the peptide text is derived from it. Bridges are numbered along the chain shown (N, C = ends). Roman numbers before positions name the chains, in order. [ ]: non-standard residue; d: D form. Actinocin(9to1) = Cc1c2oc3c(C)ccc(C(=O)[*:1])c3nc-2c(C(=O)[*:2])c(N)c1=O; NMeF = CN[CH](Cc1ccccc1)C(=O)O; Sar = CNCC(=O)O
Experiments:
[1] = NCI Yeast Anticancer Drug Screen. Data for the rad50 strain (AID 155);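 also: 0% = growth of vehicle-only cultures of the same strain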; settings: S. cerevisiae rad50 strain growth inhibition; at 50.0 µM; active compounds read high
Summary of the method: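 Growth of the mutant yeast was measured after compound exposure and referenced to vehicle-treated cultures.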

[2] = NCI Yeast Anticancer Drug Screen. Data for the mec2-1 strain (AID 157); settings: S. cerevisiae mec2-1 strain, at 50.0 µM, active compounds read high
Summary of the method: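 Vehicle-treated cultures served as reference for growth inhibition of compound-exposed mec2-1 yeast.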

[3] = NCI Yeast Anticancer Drug Screen. Data for the sgs1 mgt1 strain (AID 161);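 also: 0% = growth of cultures given vehicle only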; settings: S. cerevisiae sgs1 mgt1 strain, at 50.0 µM, active compounds read high
Summary of the method: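 Mutant yeast exposed to compound; growth scored against vehicle-only wells.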

[4] = NCI Yeast Anticancer Drug Screen. Data for the cln2 rad14 strain (AID 165);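 also: 0% = growth equal to vehicle treated cultures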; settings: S. cerevisiae cln2 rad14 strain, at 50.0 µM, active compounds read high
Summary of the method: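 Each compound was tested on cln2 rad14 yeast. Inhibition of growth was calculated against vehicle-exposed controls.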

[5] = NCI Yeast Anticancer Drug Screen. Data for the bub3 strain (AID 167); settings: S. cerevisiae bub3 mutant strain, at 50.0 µM, active compounds read high
Summary of the method: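 Whole-cell yeast assay. The mutant strain was incubated with compounds, and growth inhibition was determined by comparison with vehicle-treated cells.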

[6] = NCI Yeast Anticancer Drug Screen. Data for the mlh1 rad18 strain (AID 175); settings: S. cerevisiae mlh1 rad18 strain growth inhibition; at 50.0 µM; active compounds read high
Summary of the method: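 Vehicle-treated cultures served as the reference for growth inhibition in a yeast strain carrying DNA damage repair alterations exposed to each compound.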

Measured: growth inhibition

OC1c2ccccc2-c2c(Cl)cc(Cl)cc21 (stereo not given)
inactive: [1] 0.25% | [2] 6.1% | [3] 11.2% | [4] -45.9% | [5] 3.95% | [6] 1.95%

CC1(C)C(c2ccccc2)=NN(O)c2ccccc21
inactive: [1] -22.3% | [2] -15.8% | [3] 0.25% | [4] 15.4% | [5] -4.5% | [6] -9.4%

COc1ccc(OCC(=O)N2CCCCC2)cc1
inactive: [1] -2.95% | [2] -11.6% | [3] 0% | [4] -40.2% | [5] 13.2% | [6] -1.65%

Nc1nc(I)nc2c1ncn2C1OC(COS(N)(=O)=O)C(O)C1O (stereo not given)
inactive: [1] 67% | [2] 67.5% | [3] 40.9% | [4] 63.6% | [5] 43.9%
active: [6] 78.3%

O=C(O)CC(Cc1ccc2c(c1)OCO2)C(=O)O (stereo not given)
inactive: [1] -5.6% | [2] -2.35% | [3] -34.2% | [4] -33.9% | [5] -54.6% | [6] 2.55%

Nc1nc2c(nnn2C2OC(CO)C(O)C2O)c(=O)[nH]1 (stereo not given)
inactive: [1] -4.6% | [2] 5.65% | [3] -5.3% | [4] -37.5% | [5] -16.8% | [6] 9.45%

COC1=C(OC)CCC(/C(C#N)=C/c2ccc(OC)c(OC)c2)=C1
inactive: [1] 18.8% | [2] -3.45% | [3] -10% | [4] -11.8% | [5] -0.9% | [6] 25.4%

O/N=C1/CC2(N3CCOCC3)C3CC/C(=N\O)C2CC1(Cc1ccccc1)C3 (stereo not given)
inactive: [1] 2.75% | [2] 0.25% | [3] 17.1% | [4] 27.7% | [5] -11.2% | [6] -10%

Nc1ccc(C(C(=O)O)c2ccccc2)cc1Cl (stereo not given)
inactive: [1] 22.6% | [2] -9% | [3] 20.9% | [4] -1.55% | [5] 12.3% | [6] 5.65%

Cc1ccc(S(=O)(=O)N2CCSCCN(S(=O)(=O)c3ccc(C)cc3)CCN(S(=O)(=O)c3ccc(C)cc3)CC2)cc1
inactive: [1] 5.7% | [2] -2.7% | [3] 0.2% | [4] -19.9% | [5] -18.7% | [6] -18.4%

CN(C)CCCn1c(=O)nc2n(-c3ccccc3)c3ccccc3nc-2c1=O
inactive: [1] 9.3% | [2] 4.5% | [3] -10.4% | [4] 8.75% | [5] 2.35% | [6] -44.5%

CC(=O)OCC1OC(Sc2nc3ncnc(N)c3[nH]2)C(OC(C)=O)C(OC(C)=O)C1OC(C)=O (stereo not given)
inactive: [1] -0.55% | [2] -1.3% | [3] -18.9% | [4] -3.5% | [5] 4.5% | [6] -3.4%

Nc1nc(CCl)nc(N2CCOCC2)n1
inactive: [1] 6.3% | [2] 1.65% | [3] 7.7% | [4] 20.4% | [5] 19.4% | [6] -20.2%

COc1cccc(-n2cnc3c(=S)nc[nH]c32)c1
inactive: [1] 4.2% | [2] -9.3% | [3] 9.7% | [4] -41.6% | [5] -4.85% | [6] 1.9%

O=c1[nH]cnc2c1nnn2CCCCCCCCCCCCn1nnc2c(=O)[nH]cnc21
inactive: [1] -5.9% | [2] -10.2% | [3] 4.5% | [4] -4.2% | [5] 12.7% | [6] 24.8%

CC(=O)Nc1nc(Cl)c2ncn(C3CCCO3)c2n1 (stereo not given)
inactive: [1] -13% | [2] -4% | [3] -9.35% | [4] -33.5% | [5] 0.6% | [6] 2.25%

Cc1ccc2c(c1)CN(C)CO2
inactive: [1] -15% | [2] 6.45% | [3] 5.6% | [4] -51.4% | [5] -18.1% | [6] -24.1%

O=C1NC(=O)C(c2ccsc2)(c2cccs2)N1 (stereo not given)
inactive: [1] 20.9% | [2] -9.3% | [3] 1% | [4] 14.3% | [5] 5.05% | [6] -1.65%

COC(=O)C(C(=O)C(=O)Nc1nc2ccc(OC)cc2s1)c1cnc2ccccc2n1 (stereo not given)
inactive: [1] -13.2% | [2] -23.2% | [3] -45% | [4] 22.6% | [5] -7.5% | [6] -6.15%

N#CC(CC(=O)O)=C(c1ccccc1)c1ccccc1
inactive: [1] -6.75% | [2] -22.2% | [3] -20.5% | [4] 11.7% | [5] -50.8% | [6] 8.95%

Cc1c2oc3c(C)ccc(C(=O)NC4C(=O)NC(C(C)C)C(=O)N5CCCC5C(=O)N(C)CC(=O)N(C)C(Cc5ccccc5)C(=O)OC4C)c3nc-2c(C(=O)NC2C(=O)NC(C(C)C)C(=O)N3CCCC3C(=O)N(C)CC(=O)N(C)C(Cc3ccccc3)C(=O)OC2C)c(N)c1=O (stereo not given) (I: TVP[Sar][NMeF] / II: TVP[Sar][NMeF]; ester I:1-I:C, II:1-II:C; linker I:N-II:N via Actinocin(9to1); configuration not given here)
inactive: [1] -0.6% | [2] 6.05% | [3] -12.7% | [4] 2.15% | [5] -23.6% | [6] -27.4%

COc1cc(N=Nc2c[nH]c3ccccc23)c(OC)cc1N=Nc1ccc([N+](=O)[O-])cc1
inactive: [1] 26.3% | [2] 16.8% | [3] 0.6% | [4] -22% | [5] 13.7% | [6] 34.8%

F[Si](c1ccccc1)(c1ccccc1)c1cccc2ccccc12
active: [1] 98.7% | [2] 98.6% | [3] 99.2% | [4] 98.8% | [5] 98.5% | [6] 98.8%

CCOC(=O)C(NC(=O)CC)(Nc1ccc(S(=O)(=O)Nc2ncccn2)cc1)C(F)(F)F (stereo not given)
inactive: [1] -19.4% | [2] -14.9% | [3] -10.5% | [4] 20.1% | [5] -9.55% | [6] -7.05%

CCCCCCc1ccccn1
inactive: [1] 4.6% | [2] 9.3% | [3] 9.6% | [4] -1.6% | [5] -1.4% | [6] 17.8%

CN(C)/C=C/C(=O)c1ccccc1
inactive: [1] 61.6% | [2] 30.1% | [3] 17.6% | [4] -16.4% | [5] 6.05% | [6] 8.95%

COC(=O)c1[nH]c(C)c(C(=O)OC)c1C
inactive: [1] -8.5% | [2] -27.7% | [3] -3.1% | [4] -5% | [5] -13.2% | [6] -12.8%

Cc1c(Cl)cccc1NC(=O)OCCCc1ccccc1
inactive: [1] 1.5% | [2] 10.2% | [3] 15.6% | [4] -9.45% | [5] 9.35% | [6] 10.2%

CC(=O)Nc1ccc([N+](=O)[O-])cc1
inactive: [1] 30.9% | [2] -0.75% | [3] -5.3% | [4] 5.55% | [5] 14.7% | [6] 1%

CC(=O)OCC1OC(n2ccc(NC(=O)Nc3ccn(C4OC(COC(C)=O)C(OC(C)=O)C4OC(C)=O)c(=O)n3)nc2=O)C(OC(C)=O)C1OC(C)=O (stereo not given)
inactive: [1] -2.25% | [2] -11.1% | [3] 8.25% | [4] -5.35% | [5] -2.25% | [6] 10.9%

O=C(NCCN1CCCC1)Nc1ccccc1
inactive: [1] -3.2% | [2] -20.2% | [3] -17.2% | [4] -47.7% | [5] 2.3% | [6] 8.45%

[Cl][Pt+2][Cl].[NH-]C(CO)C([NH-])CO (stereo not given)
inactive: [1] 32.4% | [2] -47.9% | [3] -10.3% | [4] -15.8% | [5] -27.9% | [6] -61.5%

C1CCC2CC(NC3=NCCO3)CCC2C1 (stereo not given)
inactive: [1] 8.85% | [2] 21.1% | [3] 0.35% | [4] -7% | [5] 22.2% | [6] -85.6%

COC(=O)N1c2ccccc2C23CCN4CCCC5(CCC12C(C(=O)O)C5)C43 (stereo not given)
inactive: [1] -2.6% | [2] 8.2% | [3] 0.15% | [4] -9.45% | [5] 3.9% | [6] 9.7%

Cc1c(NC=O)c(=O)n(-c2ccccc2)n1C
inactive: [1] -10.8% | [2] -33% | [3] 32.9% | [4] 3.65% | [5] 14.4% | [6] 33.7%

CN(CCNC(=O)NC1CCCCC1)c1ccccc1
inactive: [1] 3.45% | [2] 0.75% | [3] 15.9% | [4] 2.85% | [5] 8.45% | [6] 35.4%

CC[N+](CC)(CC)CC(=O)c1ccc(Br)cc1
inactive: [1] 18.7% | [2] 12.7% | [3] 13.1% | [4] -0.35% | [5] 25% | [6] 8.2%

O=C(CCCCCCCCC(=O)NCC1(c2ccccc2)CCNCC1)NCC1(c2ccccc2)CCNCC1
inactive: [1] -27.5% | [2] -23.6% | [3] -15.2% | [4] -3.25% | [5] -23.9% | [6] -11.2%

CCOC(=O)NC(C(=O)OCC)(N1CCN(c2cc3c(cc2F)c(=O)c(C(=O)O)cn3CC)CC1)C(F)(F)F (stereo not given)
inactive: [1] -10.5% | [2] -25.2% | [3] -11.1% | [4] -24.4% | [5] -7.55% | [6] -5.05%

CCCCCCCC/C=C/CCCCCCCCCCCC(=O)O
inactive: [1] -7.6% | [2] -39.2% | [3] -1.45% | [4] -46.5% | [5] -8.9% | [6] 2.35%

Reference: PubChem BioAssay (NCI)
